Here are results for 40 molecules from PubChem BioAssay (NCATS).

A number with no mark means an inactive call. Where a call stands in place of a potency, no number is given. Activity calls are given as the source filed them. The call rests on the fitted dose curve; in most records, active means well fitted inhibition curve with a large enough effect; inconclusive means small, poorly fitted or top-dose-only effect; inactive means flat fitted curve, though single readings scatter. Where a SMILES comes first, the peptide text is derived from it.

The test deals with Nanoluciferase (engineered Oplophorus gracilirostris luciferase). The test is described as follows: Primary Nanoluciferase (NLuc) qHTS assay for identification of artifact compounds. (AID 1845222). The following applies: NLuc-conditioned medium, Nano-Glo luminescence, 5 min; series mostly up to 54.1 µM. An outline of the steps:
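Diluted conditioned medium from NLuc-expressing S16 cells treated with compounds for 15 min at room temperature, then Nano-Glo substrate added; luminescence read after 5 min. Percent inhibition versus no-enzyme and DMSO controls fitted to 4-parameter Hill equation.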
In general terms: qHTS replaces the single test concentration by a dilution series.
On to `CCC(C)/C=C(C)/C=C/C1=CC2=C(Cl)C(=O)C(C)(OC(C)=O)C(=O)C2=CN1C(CC(=O)O)C(=O)O` (stereo not given), for which the Potency result was “inactive”.

Regarding `CC(C)[C@@H](C(=O)O)N1Cc2c(cc(O)c3c2O[C@]2(C3)[C@H](C)CCC3C(C)(C)[C@H](O)[C@H](O)C[C@@]32C)C1=O` (stereo not given in full), the Potency result is “inactive”.

Consider `CC1=CC2=C(C)C(=O)C(C)(O)C(O)C2CO1` (stereo not given), for which the Potency entry was “inactive”.

On to `NC(Cc1c[nH]c2ccc(O)cc12)C(=O)O` (stereo not given), for which the Potency entry is “inactive”.

Take `C[C@@H]1O[C@@H](O[C@H]2[C@H](OC(=O)[C@]34CCC(C)(C)C[C@H]3C3=CCC5[C@@]6(C)C[C@@H](O)[C@@H](O[C@@H]7O[C@H](CO)[C@@H](O)[C@H](O)[C@H]7O)[C@@](C)(CO)C6[C@H](O)C[C@@]5(C)[C@]3(C)CC4)OC[C@H](O)[C@@H]2O)[C@H](O)[C@H](O[C@@H]2OC[C@](O)(CO)[C@H]2O)[C@H]1O[C@@H]1OC[C@@H](O)[C@H](O[C@H]2O[C@H](C)[C@@H](O)[C@H](O)[C@@H]2O)[C@H]1O` (stereo not given in full): the activity, negative = inhibition is 0% [at 11.6 µM].

As for `C[C@@H]1C[C@H]2OC(=O)[C@@]3(C)CCC[C@](C)(C23)[C@@]1(O)CCC1=CC(=O)OC1O` (stereo not given in full), the Potency result is “inactive”.

As for `CC(=O)NC(Cc1ccccc1)C(=O)NC(C(=O)O)C(C)C` (stereo not drawn) (Ac-Phe-Val-OH; configuration not given here), the Potency result is “inactive”.

As for `C[C@H]1[C@H](C)CC[C@]2(C(=O)OC3OC(CO)C(O)C(O)C3O)CC[C@]3(C(=O)O)C(=CCC4[C@@]5(C)CC[C@H](O[C@@H]6O[C@@H](C)[C@H](OC7OC(CO)C(O)C(O)C7O)[C@@H](O)[C@H]6O)C(C)(C)C5CC[C@]43C)[C@H]12` (stereo not given in full), the activity, negative = inhibition is 1.44% [at 11.6 µM].

On to `Cc1nnc(-c2ccc3occ(-c4ccc(S(C)=O)cc4)c3c2)o1` (stereo not given), for which the Potency result was “inactive”.

For the molecule `COC(=O)[C@H](c1ccccc1Cl)N1CCC2SC(=O)C=C2C1` (stereo not given in full), the Potency result is “inactive”.

As for `C=CC(C)(C)C12Nc3c(ccc4c3OC(C)(C)C=C4)C1(O)CC1C(=O)N3CCCC3C(=O)N12` (stereo not given), the Potency result was “inactive”.

For the molecule `O=C(/C=C/N1C[C@@H]2C[C@@H]1CN2c1ccccn1)c1ccccc1O`, the Potency result was “inactive”.

Take `CC(C)(O)C(O)C(=O)OCc1ccc(O[C@@H]2O[C@H](CO)[C@@H](O)[C@H](O)[C@H]2O)cc1` (stereo not given in full): the Potency entry was “inactive”.

As to `CC(=O)OCC1OC(O[C@H]2CC[C@]34C[C@]35CC(O)[C@]3(C)[C@@H]([C@H](C)CC/C=C(\C)C(=O)O)C(O)C[C@@]3(C)C5CC[C@H]4C2(C)C)C(O)C(O)C1OC1OCC(O)C(O)C1O` (stereo not given in full), the activity, negative = inhibition was -3.42% [at 11.6 µM].

Take `C=C1CCC2C(C)(C)CC(O)CC2(C)C1CCC(C)CCOC(=O)CCC(=O)O` (stereo not given): the Potency entry was “inactive”.

Regarding `COc1cc(C)c(C(=O)OC2C(C)OC(OC3CCC(C)C4C3C=C(C)C3/C(C)=C\CC/C(C)=C/C5(C)C=C(C(=O)O)C(C)CC56OC(=O)/C(=C(\O)C34C)C6=O)C(O)C2O)c(OC)c1` (stereo not given), the activity, negative = inhibition is 4.78% [at 11.6 µM].

In the case of `C/C(=C\C1CCC(C)C2CCC3(C)OC123)C(=O)O` (stereo not given), the Potency result is “inactive”.

For the molecule `COc1c(-c2ccc(O)cc2)cc(OC)c2c1oc1cc(O)c(OC3OC(CO)C(O)C3O)cc12` (stereo not given), the Potency result was “inactive”.

For the molecule `COc1cccc(OC)c1-c1nc(C(=O)N[C@@H](CC(C)C)C(=O)O)cn1-c1ccnc2cc(Cl)ccc12`, the Potency result is “inactive”.

As for `O=C(O)C(Cc1ccccc1)NC(=O)C1CCCN1` (stereo not drawn) (H-Pro-Phe-OH; configuration not given here), the Potency entry is “inactive”.

Consider `CC(=O)OCC(Cc1ccccc1)NC(=O)C(Cc1ccccc1)NC(=O)c1ccccc1` (stereo not given), for which the Potency entry is “inactive”.

As to `CC/C=C\C(O)C(O)C1=C(C)C(=O)C2(O1)C(=O)NC(OC)(C(=O)c1ccccc1)C2O` (stereo not given), the Potency entry is “inactive”.

`C=C1C(=O)OC[C@H]2C(C(=O)O)=CC3CC(C)(C)C[C@@]132` (stereo not given in full): the Potency result was “inactive”.

Consider `C=C1CCC2(C(=O)OC3OC(CO)C(O)C(O)C3O)CCC3(C)C(=CCC4C5(C)CCC(OC6OC(CO)C(OC7OC(C)C(O)C(O)C7O)C(OC7OCC(O)C(O)C7O)C6O)C(C)(C)C5CCC43C)C2C1` (stereo not given), for which the activity, negative = inhibition is 0.389% [at 11.6 µM].

As to `C=CC1(C)CC2CCC3C(C)(C(=O)O)CCCC3(C)C2=CC1=O` (stereo not given), the Potency result is “inactive”.

For the molecule `Cc1cc(CNC(=O)c2cc(C(=O)NCc3ccc(F)c(C)c3)ncn2)ccc1F`, the Potency entry was “inactive”.

Regarding `C/C=C(\C)C1C(C)=CC2CCC(OS(=O)(=O)O)C(C)C2C1/C=C/C=C/C(=O)O` (stereo not given), the Potency entry is “inactive”.

As to `CC1(C)CC[C@]2(C(=O)O[C@@H]3O[C@H](CO)[C@@H](O)[C@H](O)[C@H]3O)CC[C@]3(C)C(=CCC4[C@@]5(C)CC[C@H](O[C@H]6O[C@H](CO)[C@@H](O)[C@H](O[C@@H]7O[C@H](CO)[C@@H](O)[C@H](O)[C@H]7O)[C@H]6O)C(C)(C)C5CC[C@]43C)[C@@H]2C1` (stereo not given in full), the activity, negative = inhibition is -0.923% [at 11.6 µM].

Take `CC(=O)OC1CC(C(C)(C)O)OC2CCC3(C)OC4=C(C(=O)C=C5C(C)C(OC(C)=O)C6(C)C(C)OC546)C(O)C3C12C` (stereo not given): the Potency entry was “inactive”.

With `O=C(/C=C/C=C/c1ccc2c(c1)OCO2)N1CCCCC1`, the Potency result is “inactive”.

As to `C/C(=C\CC/C(C)=C/CC[C@]1(C)CCc2cc(O)cc(C)c2O1)CC/C=C(\C)C(=O)O`, the Potency result is “inactive”.

For `COc1cc(O)cc2c1C(=O)OC(C)C2` (stereo not given), the Potency entry was “inactive”.

`COC(=O)C1C(O)CCC2CN3CCc4c([nH]c5ccccc45)C3CC21` (stereo not given): the Potency entry is “inactive”.

As to `CC1(C)CC[C@]2(C(=O)O)CC[C@]3(C)C(=CCC4[C@@]5(C)CC[C@H](O[C@@H]6O[C@H](C(=O)O)[C@@H](O)[C@H](O[C@@H]7O[C@H](CO)[C@H](O)[C@H](O)[C@H]7O)[C@H]6O[C@@H]6O[C@H](CO)[C@@H](O)[C@H](O)[C@H]6O)C(C)(C)C5CC[C@]43C)[C@@H]2C1` (stereo not given in full), the activity, negative = inhibition was -1.21% [at 6.45 µM].

Consider `C=C(CC/C=C(\C)C(=O)O)C1(O)CC=C(C)CC1` (stereo not given), for which the Potency result is “inactive”.

Consider `COc1cccc(CN(C(=O)CC(C)(C)C)C2CC(C(=O)N3CCNCC3)N(Cc3ccc4c(c3)OCO4)C2)c1` (stereo not given), for which the Potency result was “inactive”.

On to `C[C@@H]1O[C@@H](O[C@H]2[C@H](O)[C@@H](O)[C@H](OC[C@H]3O[C@@H](OC(=O)[C@]45CCC(C)(C)C[C@H]4C4=CCC6[C@@]7(C)C[C@@H](O)[C@H](O)[C@@](C)(CO)C7[C@H](O)C[C@@]6(C)[C@]4(C)CC5)[C@H](O)[C@@H](O)[C@@H]3O)O[C@@H]2CO)[C@H](O)[C@H](O)[C@H]1O` (stereo not given in full), for which the activity, negative = inhibition is 1.41% [at 11.6 µM].

Take `CCC(=O)OCC(=O)[C@@]1(OC(=O)CC)[C@@H](C)C[C@H]2[C@@H]3CCC4=CC(=O)C=C[C@]4(C)[C@@]3(F)[C@@H](O)C[C@@]21C`: the Potency entry is “inactive”.

As to `CC1OC(OC2CCC3(C)C(CCC4(C)C3C=CC35OCC6(CCC(C)(C)CC63)CCC45C)C2(C)CO)C(OC2OC(CO)C(O)C(O)C2O)C(O)C1OC1OC(CO)C(O)C(O)C1O` (stereo not given), the activity, negative = inhibition was 3.75% [at 11.6 µM].

For the molecule `CC(C)c1ccc2c(c1)CCC1[C@](C)(C(=O)O)CCC[C@]21C` (stereo not given in full), the Potency entry is “inactive”.
